From the supplement of paper PMC3334620
The full ranking holds about 33,000 sequences; the median of “E-score (-0.5 to 0.5)” is about -0.035, and the highest 2% start at about 0.34. Shown is part of a subset that was picked to be rich in the highest values.

These sequences were tested against T1, Mot3 (UniProt P54785) (assay: PBM E-score (8-mer binding enrichment) (E-score (-0.5 to 0.5)); higher = stronger / more preferred TF binding). Conditions: protein concentration: 200 nM; construct: GST-full length.
T1 sequence: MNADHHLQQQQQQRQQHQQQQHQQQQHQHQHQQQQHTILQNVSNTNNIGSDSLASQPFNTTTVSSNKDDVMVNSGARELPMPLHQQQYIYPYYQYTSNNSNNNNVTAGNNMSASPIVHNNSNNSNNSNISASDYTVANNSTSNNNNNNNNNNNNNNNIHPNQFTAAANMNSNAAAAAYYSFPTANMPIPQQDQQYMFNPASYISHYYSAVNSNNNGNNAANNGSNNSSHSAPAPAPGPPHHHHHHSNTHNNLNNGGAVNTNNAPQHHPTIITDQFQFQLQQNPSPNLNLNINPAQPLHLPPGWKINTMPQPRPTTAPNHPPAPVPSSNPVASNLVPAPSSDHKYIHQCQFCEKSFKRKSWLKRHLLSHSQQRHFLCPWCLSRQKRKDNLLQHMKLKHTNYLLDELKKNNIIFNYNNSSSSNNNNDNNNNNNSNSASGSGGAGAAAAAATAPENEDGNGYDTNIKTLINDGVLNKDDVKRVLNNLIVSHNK
Protocol: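 Universal 'all 10-mer' protein binding microarrays (Agilent AMADID 015681) probed with GST-tagged S. cerevisiae TFs (full-length or DBD) made by in vitro transcription/translation (PURExpress), about 100-200 nM. Bound TF was detected with fluorescent anti-GST. Each ungapped 8-mer (which stands for itself and its reverse complement) is scored by the PBM enrichment score (E-score), a modified Wilcoxon-Mann-Whitney statistic from -0.5 to +0.5, computed with the Universal PBM Analysis Suite. Scale: above 0.35 generally sequence-specific binding.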

Row | Sequence | PBM E-score
1 | GACTGCAC | -0.0356
2 | ATAGGAAT | -0.00642
3 | AGGAAACC | 0.42
4 | ACATGTCA | 0.319
5 | AAGGTACG | 0.436
6 | AATTGCCT | 0.472
7 | AATTCCGG | -0.0255
8 | CTCAGGGA | -0.251
9 | GTTAGGTA | 0.26
10 | GCTGGACC | -0.332
11 | AATTAAAT | 0.124
12 | GGCACGGA | 0.397
13 | ACAAAGCC | 0.0921
14 | GATCTCTA | -0.137
15 | AAAAGATG | 0.11
16 | CCTAGAAA | 0.0447
17 | AAAGGAAA | 0.442
18 | GTGTGTAA | 0.394
19 | ATTACAGG | 0.359
20 | AGGCTCGG | 0.146
21 | GAGTCGAA | -0.0456
22 | CAGCCAGA | -0.3
23 | GACCTACA | 0.045
24 | CTTTACAA | 0.326
25 | AAATGTAA | 0.346

Row | Sequence | PBM E-score
26 | CGATTACA | 0.357
27 | CGCACGTA | 0.154
28 | CAAGTTGC | 0.144
29 | ACAGGTAA | 0.39
30 | ACAGGTAG | -0.0129
31 | AAGGCAGA | 0.0903
32 | ATACTGCC | -0.204
33 | CAATGTAA | 0.34
34 | AGTGTGTA | 0.247
35 | ATCGAAAG | -0.0284
36 | GCTGTGTA | 0.354
37 | ATTGTGTA | 0.346
38 | CTTAGAAG | -0.209
39 | TAAGGAGA | -0.0944
40 | ATAGGTGC | 0.24
41 | AACTTTCC | 0.0113
42 | ATATTACA | 0.332
43 | GATGAAGA | -0.135
44 | CATTCCTA | -0.129
45 | CTAACCCA | -0.0185
46 | CAGCCCGG | -0.239
47 | AATACACT | 0.259
48 | CAGTGCGC | -0.292
49 | TACGAACA | 0.18
50 | AGCTGAAC | -0.255

Row | Sequence | PBM E-score
51 | ATTTACAG | 0.228
52 | CGGAAAGC | -0.151
53 | GTGAAGTA | 0.0411
54 | CCAACCAC | 0.083
55 | AAGGAACC | 0.462
56 | AGGCACCC | 0.491
57 | CGACTCTC | -0.347
58 | CTTAAGCA | 0.104
59 | GCACTTAA | 0.133
60 | ATACAGAT | 0.0248
61 | GACATAGA | 0.0532
62 | AGGTTCAT | -0.0206
63 | CCGAGACG | -0.0781
64 | AGGATACA | 0.157
65 | CAAGGTAG | 0.0907
66 | TGAAGGAA | 0.434
67 | AGTACACC | 0.052
68 | CTTGCCTA | 0.488
69 | ACAATACC | 0.172
70 | CCAAGAGA | -0.0138
71 | AAGCACAT | 0.0905
72 | GTGTAAAA | 0.377
73 | ACATGAAG | 0.344
74 | CCCGTGGA | -0.314
75 | CTTACCTA | 0.175

Row | Sequence | PBM E-score
76 | GACATGTC | 0.191
77 | AATGTACA | 0.292
78 | CATGTTAG | 0.332
79 | CTCATGTC | 0.191
80 | TACCTGCA | 0.403
81 | CATTCAGC | -0.12
82 | TAGCTAGA | -0.0751
83 | AAAGATGC | 0.132
84 | GGACCGCC | -0.212
85 | ACTGTAAG | 0.0605
86 | CGATCGCG | -0.102
87 | GACATACA | 0.218
88 | AAGCAACT | -0.0233
89 | AGTGCCTG | 0.49
90 | TGCCTTAA | 0.471
91 | TACCAATA | -0.253
92 | AAAACATT | 0.187
93 | CCTTTACA | 0.392
94 | GACTGGAA | -0.213
95 | GGTACTCA | 0.0108
96 | ATGTTTAC | 0.374
97 | ACCGCGAA | -0.0635
98 | CTAAGGCC | -0.0134
99 | CTAAGGAC | -0.231
100 | AAACATGC | 0.288

Row | Sequence | PBM E-score
101 | GTACCCAC | 0.0626
102 | AAATGTAC | 0.227
103 | CCACACCC | -0.133
104 | CTGTGTTA | 0.334
105 | GAGGGTGA | -0.208
106 | CCTTAAGG | 0.345
107 | ACTTACAT | 0.311
108 | CCGAATTC | -0.242
109 | AAGGGAAA | 0.0842
110 | CAACACGC | 0.322
111 | CCAAATAG | 0.00768
112 | CCTGCAGA | 0.303
113 | AAGGTATA | 0.113
114 | ATAAGTTA | 0.213
115 | ACGCCGGC | -0.185
116 | CAAAGCCC | -0.0136
117 | ATGCAGGC | 0.342
118 | AGGCACGG | 0.491
119 | ACAGGCAA | 0.489
120 | GCTTGTAA | 0.318
121 | CGTGCTAG | -0.0215
122 | AGGGCCCT | -0.368
123 | ATATGCGC | 0.0367
124 | CTAGGCTC | 0.043
125 | TCTGTACA | 0.235

Row | Sequence | PBM E-score
126 | GGTGCCAC | -0.168
127 | AAGCGACG | -0.15
128 | TACACGAA | 0.359
129 | AGTCCCCA | -0.348
130 | AGAATGGA | -0.0583
131 | GGATTAGA | -0.13
132 | TGGTACCA | -0.0506
133 | TCTGTAAA | 0.231
134 | GTTTACAA | 0.336
135 | AGCACGGA | 0.102
136 | CCCAACGA | -0.0748
137 | AACCATCT | -0.143
138 | AGCCAACG | 0.0732
139 | AAGGCATC | 0.381
140 | AAACATGA | 0.327
141 | CTGTGTGA | 0.181
142 | ACTTGCCC | 0.0267
143 | ACTTGTTC | 0.162
144 | CCCTTAAA | -0.00813
145 | CTATGCAA | 0.0284
146 | CCCAGCGC | -0.0444
147 | ATGCCTGG | 0.127
148 | GAGGCAAC | 0.435
149 | AACAGGTA | 0.269
150 | CCTGTAAA | 0.335

Row | Sequence | PBM E-score
151 | CCATGTAG | 0.346
152 | GCCTTGCC | 0.416
153 | CCAATCCC | -0.127
154 | TACAGTAA | 0.194
155 | AAGGAATT | -0.0259
156 | CACACACA | 0.249
157 | ATAGGTAG | 0.109
158 | CCGGTACA | 0.0242
159 | AGAAGGTC | -0.0584
160 | AAGTTCCC | -0.309
161 | ATAGGTGA | -0.0643
162 | ACCGTGTG | 0.175
163 | AGGAACAC | 0.404
164 | TAGGGAAA | -0.0198
165 | CGGCAACA | 0.0868
166 | GGGAACAC | 0.0104
167 | TGATCCAA | -0.071
168 | AAGCATCC | -0.202
169 | ACAGGAAG | 0.0333
170 | GCGGTCAA | -0.0964
171 | CCTGTGCG | 0.185
172 | CTCGAAAA | -0.084
